Assay results as given in PubChem BioAssay AID493240 (Broad Institute, 2011).
In all, about 1,300 compounds went through this assay and about 270 (21%) were called active. How the calls were made is not given here. Not all results are given here. Entries with a potency or affinity are not part of this list.

assay: SK-MEL-5 parental cell viability loss, dose response, orthogonal assay for MITF inhibitor project, CellTiter-Glo, cherry-picked, set 3 (AID 493240); conditions: SK-MEL-5 viability, ATP luminescence (CellTiter-Glo), 24 h; series mostly up to 35 µM

Compound	outcome
Cc1cc(O)ccc1Nc1nc(-c2cccnc2)cs1	inactive
Cc1c(C#N)c(O)n(CCO)c(=O)c1N=Nc1ccc2c(c1)COC2=O	inactive
N#Cc1cnc2sc3ccccc3n2c1=N	inactive
O=C(NCCSc1ccccc1)c1ccccc1F	inactive
COCn1c(COc2ccccc2)nc2ccccc21	inactive
O=C(N/N=C/c1cccc(Oc2ccc([N+](=O)[O-])cc2[N+](=O)[O-])c1)c1cncc(Br)c1	inactive
CN(C)c1ccc(NC(=O)Nc2ccc3c(c2)nnn3C)cc1	inactive
CC1Cc2ccccc2N1C(=O)c1ccc(Br)o1 (stereo unspecified)	inactive
O=C(c1cc2ccccc2oc1=O)N1CCN(c2ncccn2)CC1	inactive
CN(c1cccc(NC(=O)COc2ccc(Cl)cc2Cl)c1)S(C)(=O)=O	inactive
Cc1ccc(OCC(=O)Nc2cccc(C)n2)c(C)c1	inactive
CCOc1ccccc1-c1nc(-c2ccc(C)nc2OC)no1	inactive
C=CCNC(=O)c1ccc2nc(Cc3ccc(OC)cc3)oc2c1	inactive
O=C(Nc1nc2cc3c(cc2s1)OCO3)C1=COCCO1	inactive
O=C(/C=C/c1ccc(Cl)cc1)c1ccc([N+](=O)[O-])o1	inactive
CCOCCCNC(=O)/C(C#N)=C/c1ccc(Cl)c([N+](=O)[O-])c1	inactive
Cc1nc2cc(NC(=O)Nc3cccc([N+](=O)[O-])c3)ccc2n1C	inactive
O=C(Cc1ccccc1)Nc1ccc(NC(=O)c2ccco2)nc1	inactive
CN(C)/C=N/c1ncc(C(=O)c2ccccc2)s1	inactive
C=C1C(=O)O[C@@]23[C@H]1CC[C@@H](C)[C@@H]2CC[C@@]1(C)O[C@@H]31	inactive
COc1ccc2oc3ccc(OC)cc3c(=O)c2c1	inactive
